The assay can be described thus: chemical genetic growth profiling, strain panel (AID 1159580).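 Further: tested at 20 µM; growth read once vehicle control cultures reached saturation at 30 °C; 1 = growth at the plate median or of vehicle wells; lower values mean less growth of the strain.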 The following applies: growth OD.
Setting [1] is: S. cerevisiae deletion strains, locus YAL013W, strain DEP1, hits give low values.
[2] abbreviates: S. cerevisiae deletion strains, locus YAL040C, strain CLN3, hits give low values.
Where [3] appears, read: S. cerevisiae deletion strains, locus YCL061C, strain MRC1 (second series), hits give low values.
Setting [4] is: S. cerevisiae deletion strains, locus YDR150W, strain NUM1, hits give low values.
The mark [5] stands for this setting: S. cerevisiae deletion strains, locus YDR363W, strain ESC2, hits give low values.
Where [6] appears, read: S. cerevisiae deletion strains, locus YER002W, strain NOP16, hits give low values.
Setting [7] is: S. cerevisiae deletion strains, locus YNL175C, strain NOP13, hits give low values.
Setting [8] is: S. cerevisiae deletion strains, locus YNL197C, strain WHI3, hits give low values.
[9] abbreviates: S. cerevisiae deletion strains, locus YNL224C, strain SQS1, hits give low values.
[10] abbreviates: S. cerevisiae deletion strains, locus YNL322C, strain KRE1, hits give low values.
Setting [11] is: S. cerevisiae deletion strains, locus YOR083W, strain WHI5 (second series), hits give low values.
Setting [12] is: S. cerevisiae deletion strains, locus YPL055C, strain LGE1, hits give low values.
Where [13] appears, read: S. cerevisiae deletion strains, locus YPL241C, strain CIN2, hits give low values.
Setting [14] is: S. cerevisiae deletion strains, locus YBR229C, strain ROT2, hits give low values.
The mark [15] stands for this setting: S. cerevisiae deletion strains, locus YDL101C, strain DUN1, hits give low values.
The mark [16] stands for this setting: S. cerevisiae deletion strains, locus YDL134C, strain PPH21, hits give low values.
[17] abbreviates: S. cerevisiae deletion strains, locus YEL061C, strain CIN8, hits give low values.
[18] abbreviates: S. cerevisiae deletion strains, locus YGR078C, strain PAC10, hits give low values.
The mark [19] stands for this setting: S. cerevisiae deletion strains, locus YHR030C, strain SLT2, hits give low values.
Setting [20] is: S. cerevisiae deletion strains, locus YHR087W, strain rtc3, hits give low values.
The mark [21] stands for this setting: S. cerevisiae deletion strains, locus YJR043C, strain POL32, hits give low values.
The mark [22] stands for this setting: S. cerevisiae deletion strains, locus YJR075W, strain HOC1, hits give low values.
[23] abbreviates: S. cerevisiae deletion strains, locus YLR039C, strain RIC1, hits give low values.
[24] abbreviates: S. cerevisiae deletion strains, locus YLR058C, strain SHM2 (second series), hits give low values.
Where [25] appears, read: S. cerevisiae deletion strains, locus YLR085C, strain ARP6, hits give low values.
The mark [26] stands for this setting: S. cerevisiae deletion strains, locus YLR262C, strain YPT6, hits give low values.
Where [27] appears, read: S. cerevisiae deletion strains, locus YML094W, strain GIM5, hits give low values.
Setting [28] is: S. cerevisiae deletion strains, locus YMR219W, strain ESC1, hits give low values.
Where [29] appears, read: S. cerevisiae deletion strains, locus YMR263W, strain SAP30, hits give low values.
Setting [30] is: S. cerevisiae deletion strains, locus YNL153C, strain GIM3, hits give low values.
[31] abbreviates: S. cerevisiae deletion strains, locus YNL298W, strain CLA4 (second series), hits give low values.
[32] abbreviates: S. cerevisiae deletion strains, locus YNR030W, strain Alg12, hits give low values.
[33] abbreviates: S. cerevisiae deletion strains, locus YOL006C, strain TOP1, hits give low values.
Where [34] appears, read: S. cerevisiae deletion strains, locus YPR135W, strain CTF4, hits give low values.
Where [35] appears, read: S. cerevisiae deletion strains, locus YGR229C, strain SMI1, hits give low values.
Setting [36] is: S. cerevisiae deletion strains, locus YMR307W, strain GAS1, hits give low values.

SMILES strings stand for the structures. In all, about 5,500 compounds went through this assay and about 2,000 (36%) were called active. Roughly 18% stayed inconclusive and do not appear here. The list shows a part of the results. Unmarked numbers belong to inactive results. No stated cut-off is given here; in the data, active means normalized growth mostly below about 0.91 (no sharp cut-off); inconclusive means no clear call, values can overlap the other calls; inactive means mostly above about 0.92.

This passage reports normalized growth results from PubChem BioAssay AID1159580 (chemical genetic matrix, 2015).

Regarding `O=C(OCCN1CCOCC1)C1(c2ccccc2)CCCCC1`, the normalized growth is, setting by setting: under setting [1], 1.07; under setting [2], 1.01; under setting [3], 1; under setting [4], 1.01; under setting [5], 1; under setting [6], 1.01. The normalized growth under setting [7] was 1.01; the normalized growth under setting [8] was 0.999; the normalized growth under setting [9] was 0.996; the normalized growth under setting [10] is 1.01; the normalized growth under setting [11] is 1; the normalized growth under setting [12] was 1.02. The normalized growth under setting [13] is 0.999.

Turning to `O=C(CCN1CCOCC1)c1ccc2c(c1)OCCO2`, the normalized growth under setting [1] was 0.979; the normalized growth under setting [14] is 0.982; the normalized growth (S. cerevisiae deletion strains, locus YCL061C, strain MRC1, hits give low values) is 1.01; the normalized growth under setting [15] was 1.01; the normalized growth under setting [16] is 0.836 (active); the normalized growth under setting [4] is 1.01. The normalized growth under setting [17] is 0.694 (active); the normalized growth under setting [18] was 0.987; the normalized growth under setting [19] is 0.51 (active); the normalized growth under setting [20] was 0.988; the normalized growth under setting [21] was 0.996; the normalized growth under setting [22] was 1.01. Also, the normalized growth under setting [23] is 0.637 (active); the normalized growth under setting [24] is 0.989; the normalized growth under setting [25] is 0.259 (active); the normalized growth under setting [26] is 0.703 (active); the normalized growth under setting [27] was 0.802 (active); the normalized growth under setting [28] is 0.99. In addition, the normalized growth was 1 under setting [29]; 1.03 under setting [30]; 0.852 under setting [31]; 0.968 under setting [10]; 0.787 (active) under setting [32]; 0.708 (active) under setting [33]. For the same compound, the normalized growth is 0.982 under setting [12], 0.769 (active) under setting [13] and 0.737 under setting [34].

Take `O=C(c1ccc2c(c1)OCCO2)N1CCCCC1`: the normalized growth reads like this: under setting [2], 0.989; under setting [3], 0.991; under setting [4], 1.01; under setting [5], 1.06; under setting [6], 0.986; under setting [35], 1.01. Also, the normalized growth under setting [22] is 1.03; the normalized growth under setting [29] is 1; the normalized growth under setting [36] was 1.01; the normalized growth under setting [30] is 0.98; the normalized growth under setting [7] is 0.992; the normalized growth under setting [8] is 0.976. Also, the normalized growth by setting is: under setting [9], 1; under setting [10], 1.02; under setting [11], 0.993.

Turning to `CCNS(=O)(=O)c1cc(Cl)sc1Cl`, the normalized growth was 0.992 under setting [1]; 1.02 under setting [14]; 0.99 under setting [15]; 1.01 under setting [16]; 0.947 under setting [4]; 0.995 under setting [17]. In addition, the normalized growth is 1 under setting [18]; 0.994 under setting [35]; 1.05 under setting [19]; 1 under setting [20]; 1.01 under setting [21]; 1.01 under setting [22]. For the same compound, the normalized growth by setting is: (S. cerevisiae deletion strains, locus YKL190W, strain CNB1, hits give low values) 1; under setting [23], 0.989; under setting [24], 1.04; under setting [25], 0.983; under setting [26], 0.985; under setting [27], 1.01. Further, the normalized growth by setting is: under setting [28], 0.994; under setting [29], 1.01; under setting [36], 0.976; under setting [30], 1.01; under setting [31], 1.05; under setting [10], 0.992. In addition, the normalized growth was 1.01 under setting [32]; 1.02 under setting [33]; 1.12 under setting [12]; 1.01 under setting [13]; 1.13 under setting [34]; 0.998 (S. cerevisiae strains, strain wild type, hits give low values).
